Bioassay records from PubChem BioAssay.
This excerpt belongs to a sample that is enriched for hits.
Cycloheximide cs: Cycloheximide Counterscreen for Small Molecule Inhibitors of Shiga Toxin. cell reporter, cycloheximide protein synthesis inhibition counterscreen. max response, %. actives 12% (n = 300,000). AID 2314, 2010; in the data active = max response mostly above about 13%, no sharp cut-off; inactive = mostly below about 14%; note: read at 38.3 µM for the half of the compounds with a filed dose; 0% is about no effect
Sm TGR block: qHTS Assay for the Inhibitors of Schistosoma Mansoni Peroxiredoxins; Potency, µM (doses to about 114 µM), without a hit: at the top dose activity change, negative = inhibition, hits mostly inhibitors; actives 3% (n = 360,000); AID 485364, 2010; purified TGR, DTNB reduction, TNB absorbance 405 nm; Schistosoma mansoni thioredoxin glutathione reductase (TGR), Q962Y6; note: potency is the fitted concentration of half-maximal effect; % is set by controls: 0 for no effect and ±100 for the full control effect; nearly all actives have a fitted effect of over 60% in size
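Kinetic colorimetric format: TGR-catalysed, NADPH-driven DTNB reduction monitored via TNB absorbance. Enzyme dispensed at 20 nM; compound exposure 15 min at room temperature before reaction start.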
Shiga inhibitor: A qHTS for Small Molecule Inhibitors of Shiga Toxin; Vero cells, Shiga toxin protein synthesis inhibition reporter; inhibition, % at 38.7 µM; actives 9.2% (n = 290,000); AID 2315, 2010; in the data active = inhibition mostly above about 28%, no sharp cut-off; inactive = mostly below about 43%; note: 0% is about no effect
Giardia FBPA inh: qHTS Assay for Inhibitors of Fructose-1,6-bisphosphate Aldolase from Giardia Lamblia; A8B2U2; purified Giardia FBPA; Potency, µM (highest dose often 59.6 µM), without a hit: at the top dose activity, negative = inhibition, actives largely listed as inhibitors; actives 0.71% (n = 290,000); note: potency is the fitted concentration of half-maximal effect; % is set by controls: 0 for no effect and ±100 for the full control effect; nearly all actives have a fitted effect of over 55% in size
Target sequence (A8B2U2 whole entry, looked up): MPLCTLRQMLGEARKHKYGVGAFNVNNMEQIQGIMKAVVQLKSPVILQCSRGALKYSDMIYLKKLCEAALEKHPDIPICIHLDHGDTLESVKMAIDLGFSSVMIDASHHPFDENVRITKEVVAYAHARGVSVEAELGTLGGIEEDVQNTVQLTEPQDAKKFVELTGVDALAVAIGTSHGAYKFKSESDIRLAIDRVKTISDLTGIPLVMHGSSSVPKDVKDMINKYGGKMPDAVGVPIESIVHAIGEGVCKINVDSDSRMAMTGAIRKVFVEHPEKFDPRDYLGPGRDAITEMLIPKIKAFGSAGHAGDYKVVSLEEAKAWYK
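Giardia FBPA (40 nM reagent) was preincubated 10 min at RT with compound (up to 57.5 uM final), then substrate plus GAPDH/TPI/NAD/arsenate coupling system with diaphorase/resazurin was added; resorufin fluorescence (525/598 nm) was read after 20 min.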
LmPK inhibitor: qHTS Assay for Inhibitors of Leishmania Mexicana Pyruvate Kinase (LmPK). AID 1721, 2009. Potency, µM (top dose mostly 57.5 µM), inactives show top-dose activity change, negative = inhibition, actives largely listed as inhibitors. purified LmPK, Kinase-Glo ATP luminescence, 1 h. actives 0.37% (n = 290,000). Q27686; note: potency is the fitted concentration of half-maximal effect; % is set by controls: 0 for no effect and ±100 for the full control effect
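qHTS format; LmPK 0.1 nM; substrates PEP 0.5 mM and ADP 0.1 mM. One-hour room-temperature incubation, then coupled luciferase luminescence; 0.5 nM enzyme wells mark activation.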
Tb PYK inh: qHTS of Trypanosoma Brucei Inhibitors; pyruvate kinase (Trypanosoma brucei), Q57TT1; TbPYK enzyme, Kinase-Glo Plus ATP luminescence, 45 min; Potency, µM (titrated, usually from 76.8 µM), without a hit: at the top dose activity, negative = inhibition, usual class: inhibitors; actives 0.12% (n = 410,000); AID 624173, 2012; note: potency is the fitted concentration of half-maximal effect; % is set by controls: 0 for no effect and ±100 for the full control effect; nearly all actives have a fitted effect of over 50% in size
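In this concentration-response screen, enzyme-free wells defined baseline while DMSO plates tracked drift. Each reaction combined TbPYK, substrate, compound and 130 uM ADP for 45 min at room temperature. Kinase-Glo Plus luminescence gave the signal.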
The depositor's hits bear a star; ? = inconclusive; / = no result shown. Unless noted, calls come from the whole dose curve; as a rule, active = well fitted curve in the direction sought with a large enough effect; inconclusive = small, poorly fitted or top-dose-only effect, or another doubt; inactive = no such curve, though single readings can be large; an effect the other way counts as inactive or inconclusive.

SMILES	Cycloheximide cs	Sm TGR block	Shiga inhibitor	Giardia FBPA inh	LmPK inhibitor	Tb PYK inh
Cc1nc2cnc(Oc3cccc(Cl)c3)nc2n(C[C@H]2CCCO2)c1=O	/	/	/	0.0%	/	-3.4%
CC(Sc1ncccn1)C(=O)Nc1ccc2c(c1)OCO2 (stereo not drawn)	/	/	/	/	/	-4.4%
Cc1ccc(O)c(CNc2ccccn2)c1	21.9	1.9%	101.0*	0.5%	1.4%	-3.5%
COc1ccc(SCCc2nnc(-c3ccccc3)o2)cc1	9.6	7.5%	18.0	-0.4%	9.9%	1.0%
CN(C)C(C(=O)NC1CCCCC1)c1ccc(Cl)cc1 (stereo not drawn)	-3.5	2.3%	-12.9	4.0%	1.7%	2.2%
O=C(CCC(=O)c1cccs1)NNC(=O)c1cc(Cl)ccc1Cl	/	/	/	/	/	17.1%
CC(=O)Nc1cc([As](=O)(O)O)ccc1O	3.3	7.08µM*	6.0	-11.3%	-2.2%	0.2%
COc1ccccc1-c1noc(-c2cccnc2)n1	29.2*	-0.7%	66.7*	4.0%	-21.3%	0.3%
COc1ccc(C(=O)Nc2nc3n(n2)C(c2ccc(Cl)cc2)C=C(c2ccccc2)N3)cc1OC (stereo not drawn)	/	22.4µM*	/	/	/	0.6%
CC(C)(C)c1ccc(-c2nc(N)nc(N)n2)cc1	33.2*	17.6%	25.8	2.5%	0.1%	-0.8%
Cc1ccc(-c2csc(N/N=C/c3ccco3)n2)c(C)c1	46.2*	-4.4%	62.5*	-3.8%	-1.3%	-10.4%
O=C(c1ccccc1)c1ccc2c(c1)OCCOCCOCCO2	14.0*	0.2%	48.8*	-2.8%	-0.8%	-0.3%
CCOC(=O)Cn1cnc2c(cnn2-c2ccc(C)c(C)c2)c1=O	/	-3.4%	/	/	/	3.3%
CC(O)c1nc2ccccc2n1Cc1ccccc1 (stereo not drawn)	-0.6	5.62µM*	-10.0	-6.3%	-3.5%	-3.2%
Cc1ccc(/C=N/n2cc(-c3ccccc3)[nH]c2=S)s1	38.7*	-2.6%	108.4*	2.5%	?	?
CC(C)(CCc1ccccn1)C(=O)CCCc1ccccn1	/	/	/	/	/	-2.6%
COc1cccc(NC(=O)CNC(=O)c2ccccc2)c1	26.9*	5.4%	76.5*	2.1%	4.8%	-1.0%
CCCCCCCCCCCCCCCCOC[C@H](COP(=O)([O-])OCC[N+](C)(C)C)OC(=O)CCCCCCCC(=O)O	-3.4	/	-8.3	27.0%	/	/
Cc1sc(NC(=O)c2cccs2)nc1-c1ccccc1	33.7*	0.0%	97.2	-1.6%	2.1%	3.1%
OC[C@@H]1O[C@@H](n2cnc3c(N[C@H]4CCC[C@@H]4O)ncnc32)[C@H](O)[C@H]1O	/	/	/	5.9%	/	/
CCOC(=O)c1ccc(CN(Cc2ccc(Cl)cc2Cl)S(=O)(=O)c2cccc(Cl)c2)cc1	/	10.1%	/	/	/	1.9%
Oc1ccc(N=Nc2ccccc2)o1	30.1*	3.16µM*	42.1*	-2.2%	-17.5%	-4.7%
CCOc1ccc(-c2nn[nH]n2)cc1	7.3	-14.2%	-8.2	2.0%	-3.1%	-1.6%
O=C(CSc1nc2c(c(=O)[nH]1)CCCC2)Nc1cccc(O)c1	/	-1.7%	/	/	/	2.7%
CC(C)c1ccc(NC(=O)Cn2c(=O)oc3ccccc32)cc1	23.9	-16.3%	31.8*	7.8%	-2.5%	0.8%
SMILES	Cycloheximide cs	Sm TGR block	Shiga inhibitor	Giardia FBPA inh	LmPK inhibitor	Tb PYK inh
C/C(CC(=O)Nc1cccc(Cl)c1Cl)=N\NC(=O)C(=O)NC1CCCCC1	-1.8	-7.5%	-2.3	0.0%	0.0%	-0.4%
COc1ccc2oc(C)c(C(N)=O)c2c1	-1.2	6.6%	0.9	2.5%	-3.8%	-15.2%
N#CCCN/N=C(/Cc1nc2ccccc2[nH]1)c1cccc(Cl)c1	42.7*	-17.3%	99.0*	-24.3%	5.0%	0.4%
O=C(NCC1(c2ccccc2)CCCC1)C(=O)Nc1cccc(C(F)(F)F)c1	/	3.6%	/	/	/	1.1%
O=[N+]([O-])c1ccccc1/C=C/c1ccc2ccccc2n1	40.0*	-21.1%	48.5*	6.1%	-8.5%	1.9%
Cc1cccc(NC(=O)Nc2nnc(N3CCCC3)s2)c1	/	3.3%	/	/	/	2.4%
CN(C)S(=O)(=O)c1cccc(NC(=O)COC(=O)c2cc3ccccc3oc2=O)c1	51.0*	9.4%	134.4*	0.8%	-4.6%	5.6%
CCOC(=O)N1CCN(Cc2nc(-c3ccccc3)no2)CC1	18.5	-13.3%	61.6*	3.9%	-9.5%	2.8%
Cc1cc2ncn(C(=O)c3ccc4c(c3)OCO4)c2cc1C	10.5	4.0%	31.1	2.6%	1.0%	2.3%
CCCNC(=O)c1cc(Cl)c(NC(=O)C2=CSCCO2)cc1OC	20.2	-4.7%	19.1*	/	-8.1%	0.0%
O=[N+]([O-])c1ccccc1Oc1ccccc1Cl	14.9*	-6.6%	19.7	0.0%	-2.6%	2.7%
N#Cc1cnn2c(-c3cccc([N+](=O)[O-])c3)ccnc12	/	9.0%	/	/	/	-1.6%
O=C(Cc1ccc(O)cc1)N/N=C/c1cccs1	9.2	0.0%	-0.5	0.1%	-0.8%	1.9%
O=C(Cc1nc2ccccc2[nH]1)c1ccc(Cl)cc1	23.3*	-6.9%	62.2*	-0.7%	-3.5%	2.9%
COCCN1C(=S)N[C@@H](c2ccccc2)C(C(=O)OC)=C1C	-0.8	31.6µM*	-4.6	10.0%	-11.3%	/
CCc1c(C)nc2nncn2c1Nc1ccc(Cl)cc1	/	1.6%	/	/	/	3.0%
O=C(Nc1nc(-c2ccccc2)cs1)NC1CCCCC1	34.3*	4.4%	48.4*	4.5%	0.9%	-2.1%
O=C(/C=C/c1ccccc1[N+](=O)[O-])NCc1ccccc1Cl	50.2*	5.5%	59.6	-1.6%	-4.5%	2.5%
CC(C)(C)C1(C)OC(=O)C(=Cc2ccc(OCC(=O)Nc3ccccc3)cc2)C(=O)O1 (stereo not drawn)	17.6*	0.0%	58.8*	6.8%	-0.7%	-17.1%
CCOC(=O)C(=Cc1ccc2c(c1)OCO2)c1ccccc1	/	/	/	/	/	4.1%
O=C(Nc1c(-c2ccccc2)nc2ccccn12)c1cccs1	-2.4	-6.6%	-8.1	1.1%	-8.0%	-0.5%
O=C(Nc1cc(Cl)cc(Cl)c1)c1ccc(F)c(S(=O)(=O)NC2CCCCC2)c1	/	7.6%	/	/	/	3.0%
CCOc1ccc(N=C/C=C/c2ccccc2)c(O)c1	21.6*	39.8µM*	63.9*	?	-12.5%	-12.3%
O=C(NCc1ccco1)c1ccc(-c2csnn2)cc1	8.2	?	23.9	-2.0%	4.2%	-8.6%
